One test concerns the target Proto-oncogene tyrosine-protein kinase ROS (Homo sapiens) (UniProt P08922). The conditions noted are these: at 1 µM.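 Also: value given is the mean percent inhibition of ROS kinase activity.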
Sequence of Proto-oncogene tyrosine-protein kinase ROS (Homo sapiens) (P08922 whole entry): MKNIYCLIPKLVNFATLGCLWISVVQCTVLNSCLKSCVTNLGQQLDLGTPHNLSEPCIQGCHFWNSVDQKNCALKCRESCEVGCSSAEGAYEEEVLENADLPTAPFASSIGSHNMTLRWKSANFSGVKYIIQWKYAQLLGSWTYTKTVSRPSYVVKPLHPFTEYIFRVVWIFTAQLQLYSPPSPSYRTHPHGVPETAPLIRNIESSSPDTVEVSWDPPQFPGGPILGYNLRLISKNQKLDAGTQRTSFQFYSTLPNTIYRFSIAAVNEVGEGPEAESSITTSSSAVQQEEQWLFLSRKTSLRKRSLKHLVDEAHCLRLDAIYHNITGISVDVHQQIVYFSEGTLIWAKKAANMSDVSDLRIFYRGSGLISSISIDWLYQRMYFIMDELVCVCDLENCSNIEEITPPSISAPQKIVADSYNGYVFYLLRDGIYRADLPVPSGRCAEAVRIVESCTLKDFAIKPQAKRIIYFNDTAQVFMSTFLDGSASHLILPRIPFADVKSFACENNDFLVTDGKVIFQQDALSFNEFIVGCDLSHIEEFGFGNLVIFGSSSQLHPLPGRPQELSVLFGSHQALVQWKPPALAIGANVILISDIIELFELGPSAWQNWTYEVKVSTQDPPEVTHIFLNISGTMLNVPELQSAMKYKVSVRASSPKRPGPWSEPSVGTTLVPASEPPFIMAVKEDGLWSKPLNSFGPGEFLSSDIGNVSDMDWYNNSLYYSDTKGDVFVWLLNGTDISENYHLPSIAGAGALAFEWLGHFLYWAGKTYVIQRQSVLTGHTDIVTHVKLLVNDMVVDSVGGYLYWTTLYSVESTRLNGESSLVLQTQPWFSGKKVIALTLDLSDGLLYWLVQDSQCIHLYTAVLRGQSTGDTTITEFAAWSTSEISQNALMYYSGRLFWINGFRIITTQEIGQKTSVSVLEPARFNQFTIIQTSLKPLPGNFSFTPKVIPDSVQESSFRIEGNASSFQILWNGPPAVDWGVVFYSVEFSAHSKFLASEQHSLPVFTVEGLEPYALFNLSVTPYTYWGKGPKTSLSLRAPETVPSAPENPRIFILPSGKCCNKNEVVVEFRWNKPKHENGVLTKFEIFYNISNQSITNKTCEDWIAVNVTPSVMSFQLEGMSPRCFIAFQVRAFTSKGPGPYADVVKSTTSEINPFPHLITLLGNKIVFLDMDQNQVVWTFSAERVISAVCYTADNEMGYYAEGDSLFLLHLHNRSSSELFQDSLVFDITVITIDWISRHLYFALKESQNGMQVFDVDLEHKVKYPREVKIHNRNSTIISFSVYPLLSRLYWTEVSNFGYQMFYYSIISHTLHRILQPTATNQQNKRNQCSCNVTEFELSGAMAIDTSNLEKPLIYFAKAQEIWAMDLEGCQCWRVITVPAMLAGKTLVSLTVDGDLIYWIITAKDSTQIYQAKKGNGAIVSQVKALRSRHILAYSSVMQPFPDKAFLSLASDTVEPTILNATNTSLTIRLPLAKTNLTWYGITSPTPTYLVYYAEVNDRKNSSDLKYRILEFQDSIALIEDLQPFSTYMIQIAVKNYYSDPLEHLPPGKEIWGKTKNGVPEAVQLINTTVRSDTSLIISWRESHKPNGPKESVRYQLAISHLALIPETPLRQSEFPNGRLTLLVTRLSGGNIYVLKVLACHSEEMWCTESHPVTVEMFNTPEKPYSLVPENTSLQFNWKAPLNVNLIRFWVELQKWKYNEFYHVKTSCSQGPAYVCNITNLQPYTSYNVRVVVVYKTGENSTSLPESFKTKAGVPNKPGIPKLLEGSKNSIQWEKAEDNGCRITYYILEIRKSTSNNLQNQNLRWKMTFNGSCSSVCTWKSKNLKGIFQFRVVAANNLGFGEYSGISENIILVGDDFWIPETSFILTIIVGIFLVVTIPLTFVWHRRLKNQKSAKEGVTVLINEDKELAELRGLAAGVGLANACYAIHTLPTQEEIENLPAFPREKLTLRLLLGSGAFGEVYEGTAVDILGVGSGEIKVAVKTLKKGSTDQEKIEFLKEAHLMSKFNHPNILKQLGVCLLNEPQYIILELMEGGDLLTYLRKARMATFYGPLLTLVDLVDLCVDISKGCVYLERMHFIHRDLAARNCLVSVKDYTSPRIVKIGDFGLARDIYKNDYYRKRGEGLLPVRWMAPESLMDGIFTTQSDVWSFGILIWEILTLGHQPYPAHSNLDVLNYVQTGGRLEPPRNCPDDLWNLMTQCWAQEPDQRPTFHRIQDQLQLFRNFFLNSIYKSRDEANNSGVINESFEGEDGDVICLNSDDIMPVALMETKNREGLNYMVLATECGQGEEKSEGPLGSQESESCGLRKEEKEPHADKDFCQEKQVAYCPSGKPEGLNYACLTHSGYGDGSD
In the case of `[O-][S+]1CCN(Cc2ccc(-c3ccc4ncnc(Nc5ccc(OCc6ccccc6)c(Cl)c5)c4c3)o2)CC1`, the inhibition (in general, the relative decrease from the control value, in per cent) turned out to be 3.8%. The same measure, in the same setting: in the case of `C[C@@H](Oc1cc(-n2cnc3ccc(OCC4CCN(C)CC4)cc32)sc1C(N)=O)c1ccccc1C(F)(F)F` it was 7.21%; in that of `O=S(=O)(CCOCc1ccc(-c2ccc3ncnc(Nc4ccc(OCc5cccc(F)c5)c(Cl)c4)c3c2)o1)c1ccccc1`, 3.57%; in that of `CCn1c(-c2nonc2N)nc2ccc(F)cc21`, 8.6%. On the same count and under the same terms, in the case of `CC(C)c1ccc(Nc2nccc(-c3cnn4ncccc34)n2)cc1` it was 62.4%; in that of `CN(c1ccc(NC(=O)Nc2ccc(OC(F)(F)F)cc2)cc1)c1ccnc(Nc2cccc(S(N)(=O)=O)c2)n1`, 66.9%; in that of `NS(=O)(=O)c1ccc(N/N=C2\C(=O)Nc3ccc(Cl)cc32)cc1`, 4.73%.

Consider `COc1cccc(-n2ncc3c(N/N=C/c4ccc(S(C)(=O)=O)cc4)ncnc32)c1`, for which the inhibition turned out to be 27.2%. As to `CC(C)c1ccc2c(c1)NC(=O)/C2=N/Nc1ccc(S(N)(=O)=O)cc1`, the inhibition worked out at 3.01%. Same read-out and setting: for `Cc1cc(Cl)cc2c1NC(=O)C2=NNc1ccc(S(N)(=O)=O)cc1` the value was 3.14%; for `N#Cc1c(NC(=O)c2ccccc2F)sc2c1CCCC2`, 0.32%; for `CN(C)c1cc2c(Nc3ccc4c(cnn4Cc4ccccc4)c3)ncnc2cn1`, 2.03%. On to `Nc1nccc(-c2c(-c3ccc(F)cc3)ncn2CCCN2CCOCC2)n1`, for which the inhibition turned out to be 5.81%.

On to `Cc1ccc(NC(=O)CC2CC2)cc1-c1ccc(C(=O)NCC2CC2)cc1`, for which the inhibition stood at 8.56%. The same measure, in the same setting: in the case of `CCn1c(-c2nonc2N)nc2c(C#CC(C)(C)O)nc(OCCNC)cc21` it was 6.96%. Same read-out and setting: in the case of `Oc1cccc(-c2nc(-c3ccccc3)[nH]c2-c2ccncc2)c1` it was 9.95%. Same read-out and setting: for `Nc1ccc(C#Cc2cncnc2Nc2ccc(OCc3cccc(F)c3)c(Cl)c2)cc1` the value was 3.55%. Regarding `NS(=O)(=O)c1ccc(NC=C2C(=O)Nc3ccc4ncsc4c32)cc1`, the inhibition is 36.8%. On the same count and under the same terms, in the case of `NS(=O)(=O)c1ccc(-c2cc3ccncc3cc2OCc2ccccc2)cc1` it was 11%; in that of `Cc1cc(O)cc(C)c1/C=C/c1cncc(C(=O)N(C)C)c1`, 7.84%. As to `c1ccc(Nc2ncc(-c3ccccc3)o2)cc1`, the inhibition amounted to 5.92%. On the same count and under the same terms, in the case of `COc1cccc(-n2nc(C)c3c(N/N=C(\C)c4ccncc4)ncnc32)c1` it was 4.49%.

Consider `NC(=O)c1sc(-n2cnc3ccccc32)cc1OCc1ccccc1Br`, for which the inhibition amounted to 10.1%. Same read-out and setting: in the case of `CCOc1nccc2c1nc(-c1nonc1N)n2CC` it was 11.8%. Still for that read-out and setting: for `CN(C)CCCn1c(-c2nonc2N)nc2cnccc21` the value was 4.62%.

For the molecule `NC(=O)c1cccc(Nc2nccc(Nc3cccc(F)c3)n2)c1`, the inhibition turned out to be 60.8%. Still for that read-out and setting: for `COC(=O)c1ccc2c(c1)C(=Cc1cc(Br)c(O)c(Br)c1)C(=O)N2` the value was 9.41%; for `FC(F)(F)c1ccc(-c2nn3ncccc3c2-c2ccnc(Nc3ccc4c(c3)OCCO4)n2)cc1`, 9.43%; for `COc1cc(/C=N/Nc2ncnc3c2cnn3C(C)C)ccc1O`, 37.5%. On the same count and under the same terms, in the case of `COC(=O)c1cncc(/C=C/c2c(C)cc(O)cc2C)c1` it was 6.7%. Still for that read-out and setting: in the case of `COc1cc2ncn(-c3cc(OCc4ccccc4S(C)(=O)=O)c(C#N)s3)c2cc1OC` it was 68.7%. For `Cc1ccc2c(-c3ccnc(Nc4ccc5c(c4)OCCO5)n3)c(-c3ccc(C(F)(F)F)cc3)nn2n1`, the inhibition was 2.46%.

For `Cc1ccc(Nc2ccnc(Nc3cccc(C(N)=O)c3)n2)cc1O`, the inhibition stood at 61.4%.

For a further test, the target named is Proto-oncogene tyrosine-protein kinase Src (Homo sapiens) (UniProt P12931). The conditions noted are these: at 0.1 µM.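 Also: values are averaged inhibition of Src, tested against the GSK PKIS kinase inhibitor set.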
Sequence of Proto-oncogene tyrosine-protein kinase Src (Homo sapiens) (P12931 2-536 limits assumed): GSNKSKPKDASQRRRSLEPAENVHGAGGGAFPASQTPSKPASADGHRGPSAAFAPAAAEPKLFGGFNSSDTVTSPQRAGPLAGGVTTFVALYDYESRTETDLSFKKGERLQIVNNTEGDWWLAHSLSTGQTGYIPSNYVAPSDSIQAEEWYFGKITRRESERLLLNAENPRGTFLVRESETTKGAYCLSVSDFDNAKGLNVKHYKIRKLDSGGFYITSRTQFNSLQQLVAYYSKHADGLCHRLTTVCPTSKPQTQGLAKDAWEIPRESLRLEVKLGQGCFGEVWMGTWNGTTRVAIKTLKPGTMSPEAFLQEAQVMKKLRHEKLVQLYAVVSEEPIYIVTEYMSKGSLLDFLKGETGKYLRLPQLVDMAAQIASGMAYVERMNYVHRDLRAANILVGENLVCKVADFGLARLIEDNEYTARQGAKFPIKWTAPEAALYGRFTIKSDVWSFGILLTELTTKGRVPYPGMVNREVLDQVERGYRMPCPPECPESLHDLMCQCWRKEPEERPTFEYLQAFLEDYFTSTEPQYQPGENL
Consider `[O-][S+]1CCN(Cc2ccc(-c3ccc4ncnc(Nc5ccc(OCc6ccccc6)c(Cl)c5)c4c3)o2)CC1`, for which the inhibition was found to be 1.76%. The same measure, in the same setting: for `C[C@@H](Oc1cc(-n2cnc3ccc(OCC4CCN(C)CC4)cc32)sc1C(N)=O)c1ccccc1C(F)(F)F` the value was -1.27%; for `O=S(=O)(CCOCc1ccc(-c2ccc3ncnc(Nc4ccc(OCc5cccc(F)c5)c(Cl)c4)c3c2)o1)c1ccccc1`, 0.66%; for `CCn1c(-c2nonc2N)nc2ccc(F)cc21`, 4.3%. Take `CC(C)c1ccc(Nc2nccc(-c3cnn4ncccc34)n2)cc1`: the inhibition is 1.55%. On the same count and under the same terms, for `CN(c1ccc(NC(=O)Nc2ccc(OC(F)(F)F)cc2)cc1)c1ccnc(Nc2cccc(S(N)(=O)=O)c2)n1` the value was 41.9%; for `NS(=O)(=O)c1ccc(N/N=C2\C(=O)Nc3ccc(Cl)cc32)cc1`, -2.96%. On the same count and under the same terms, in the case of `COc1cccc(-n2ncc3c(N/N=C/c4ccc(S(C)(=O)=O)cc4)ncnc32)c1` it was 56.5%.

On to `CC(C)c1ccc2c(c1)NC(=O)/C2=N/Nc1ccc(S(N)(=O)=O)cc1`, for which the inhibition was found to be 3.8%. On the same count and under the same terms, in the case of `Cc1cc(Cl)cc2c1NC(=O)C2=NNc1ccc(S(N)(=O)=O)cc1` it was 5.04%.

On to `c1ccc(Cc2nc3ccc(Nc4ncnc5ccccc45)cc3[nH]2)cc1`, for which the inhibition came out at 0.79%. Still for that read-out and setting: in the case of `N#Cc1c(NC(=O)c2ccccc2F)sc2c1CCCC2` it was -4.11%. On the same count and under the same terms, in the case of `CN(C)c1cc2c(Nc3ccc4c(cnn4Cc4ccccc4)c3)ncnc2cn1` it was 3.91%; in that of `Nc1nccc(-c2c(-c3ccc(F)cc3)ncn2CCCN2CCOCC2)n1`, -0.33%. The same measure, in the same setting: in the case of `Cc1ccc(NC(=O)CC2CC2)cc1-c1ccc(C(=O)NCC2CC2)cc1` it was 4.43%; in that of `CCn1c(-c2nonc2N)nc2c(C#CC(C)(C)O)nc(OCCNC)cc21`, 8.38%. For `Oc1cccc(-c2nc(-c3ccccc3)[nH]c2-c2ccncc2)c1`, the inhibition worked out at 18.7%.

Consider `Nc1ccc(C#Cc2cncnc2Nc2ccc(OCc3cccc(F)c3)c(Cl)c2)cc1`, for which the inhibition is 5.95%. On the same count and under the same terms, in the case of `NS(=O)(=O)c1ccc(NC=C2C(=O)Nc3ccc4ncsc4c32)cc1` it was 14.2%; in that of `NS(=O)(=O)c1ccc(-c2cc3ccncc3cc2OCc2ccccc2)cc1`, -0.21%. Same read-out and setting: in the case of `Cc1cc(O)cc(C)c1/C=C/c1cncc(C(=O)N(C)C)c1` it was 1.66%; in that of `c1ccc(Nc2ncc(-c3ccccc3)o2)cc1`, 9.27%; in that of `COc1cccc(-n2nc(C)c3c(N/N=C(\C)c4ccncc4)ncnc32)c1`, 2.45%. Still for that read-out and setting: for `NC(=O)c1sc(-n2cnc3ccccc32)cc1OCc1ccccc1Br` the value was 7.25%; for `CN(C)CCCn1c(-c2nonc2N)nc2cnccc21`, 2.96%; for `NC(=O)c1cccc(Nc2nccc(Nc3cccc(F)c3)n2)c1`, 16.7%. `COC(=O)c1ccc2c(c1)C(=Cc1cc(Br)c(O)c(Br)c1)C(=O)N2`: the inhibition was 8.74%. With `FC(F)(F)c1ccc(-c2nn3ncccc3c2-c2ccnc(Nc3ccc4c(c3)OCCO4)n2)cc1`, the inhibition amounted to 0.84%.

`COc1cc(/C=N/Nc2ncnc3c2cnn3C(C)C)ccc1O`: the inhibition came to 20.8%. On the same count and under the same terms, for `COC(=O)c1cncc(/C=C/c2c(C)cc(O)cc2C)c1` the value was 11.8%; for `COc1cc2ncn(-c3cc(OCc4ccccc4S(C)(=O)=O)c(C#N)s3)c2cc1OC`, 3.54%. Still for that read-out and setting: in the case of `Cc1ccc2c(-c3ccnc(Nc4ccc5c(c4)OCCO5)n3)c(-c3ccc(C(F)(F)F)cc3)nn2n1` it was 1.69%.

With `Cc1ccc(Nc2ccnc(Nc3cccc(C(N)=O)c3)n2)cc1O`, the inhibition turned out to be 78.3%.
